Experimental data: the supplement of paper PMC6555819

Each sequence was assayed on VDR:RXRa (NR concentration 270 nM, RXRa partner concentration 90 nM) (assay: PBM binding z-score (relative to random genomic background probes); higher = stronger binding; sequences stand for … in GC…GCGATTGACAGCGTAGAATGAAGG).
Procedure: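 Protein-binding microarray (Agilent 4x180K custom design, double-stranded 60-nt probes: 5' GC cap, 34-nt variable region, 24-nt constant primer region; full probe sequence given). Purified or IVT nuclear receptor:RXRα heterodimers (3:1 NR:RXRα, mostly 270:90 nM) or homodimers were incubated for 1 h in PBS with 2% milk and no ligand, then detected with Alexa488 antibodies. Fluorescence from o1-orientation probes (~5 replicates averaged) was converted to z-scores against 500 random hg19 background probes. Variable regions are seed direct-repeat (DR0–DR5) sites, all their single-nucleotide variants and half-site ablations.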

Row | Sequence | PBM binding z-score
1 | TCATATAGGTAAACATGTGAAAGTCCGTAAGTTA | 1.1
2 | TCTCGGAGGACACGAAAGGTAAGAGCTCGACATC | 0.0922
3 | CACCCTAGGTCAGGGCCAGTATAGGAGGAACGTT | 0.555
4 | CCTACTGGGCCATTCAGAGGTCATGGATCATATG | 3.92
5 | TCTATCAGTTGAAGGGCAACCGACGAGTCCGTTT | 1.07
6 | AGTCAAAGTTCACTCGGTAACGTAAGATTCAGCT | 4.31
7 | CGTCGAAGGTCAAAGGTCAGTGAAGAGATGACGG | 6.4
8 | CCTACTGGACCAAAGGTCATTGATTCCAATGCTC | 5
9 | GCTGCTAGGTCAGGTTGGTCAGCTATCGGGTACG | 0.576
10 | CAGCCTAGGTCAGGGCCAGTAAAGGAGGAACGTT | 0.0313
11 | TAGCCTAGGTCATGGGCCAGTATTCCACGCGAAC | 2.09
12 | TTACCAAGGTGAGCTAAGGTCGTTGATCCAACTC | 3.13
13 | TCTGCTAGGTCAACGATGGACAGCTAATCTGCTA | 1.21
14 | CCTTACGGGTCACTCCAGGTTTTAGCATCGGAGT | 3.47
15 | TCATATAGGTAAAGGTGAGAGTCGAACGATATGA | 0.633
16 | ACAGCCAGGTGATGAAGGTAACTCAGGCTATCAT | -0.126
17 | CGAACTAGGTCATCCAGGACGGTGAATACATTGA | 3.72
18 | TCATAAAGGTAAATGCTAGGTGAAAGTCCGATCT | 0.918
19 | ATCTCTAGGTAAAGTTCAGTGAAAGATCGATAGA | 1.73
20 | CCGACTGGGGCAAGTTTACCATAACGCACAGCCA | 0.191

Row | Sequence | PBM binding z-score
21 | CAAACTAGGTCACGAAAGGACAAAGTCGAATGAC | 4.23
22 | CGTCCAAGGTCAAGGTCAGTGCAAGAGACTCGAA | 5.5
23 | CCGACTGTGGCAAAGGTTACCATACTCAGTACGA | 1.03
24 | CAAACTAGGTCACGAAAGGTGAAAGTCGAATGAC | 4.19
25 | CCTAGTTGCTCAAGGTCACACACGCTATAGGTAC | 4.26
26 | ATCTCTAGGTAAAAGTTCAGTGGATCCCGAGGAT | 1.21
27 | GCTAGAAGGCCATTTGGGTCACTCAATGACGGGC | 1.82
28 | CGAAATAGGTCAGAACAGGACAGTGAAGGATGAT | 1.71
29 | CAAACTAGGACAAGGTCAAAGTCGGTTTGTGCCA | 4.36
30 | AGAATGAGGTTATTAAGATCAGTGAATTGCGGTC | 2.5
31 | CCGACTGGGGCAAAGGTAACCATACTCAGTACGA | 0.122
32 | GATACAGGGTCAAGGCCATAGTACGCGTATTGAT | 4.21
33 | ATATGTAGGTTTAGGGTCATTCAGGTTGGTTCGC | 5.54
34 | TCTGCTAGGTCAACGATGCTCAGCTAATCTGCTA | 1.15
35 | TAGCCTAGGACAGATCGGGCCAGTATACGCTATA | -0.85
36 | ATATGTGGGTTAAGGGTCATTCAGGTTGGTTCGC | 5.79
37 | TCATATAGGTAAGCAGGTGAAAGTCCGTAAGTTA | 0.388
38 | CGAATTAGGTCAGAACAGGACAGTGAAGGATGAT | 0.932
39 | GCAGCCAGGTGAAACGCAGGTAACTCAGGGTGGC | -0.929
40 | TCATATTGGTAAATGCTAGGTGAAAGTCCGATCT | 0.687
